Source: PubChem BioAssay (National Center for Advancing Translational Sciences (NCATS))
An excerpt weighted towards active compounds, which were near 11% of everything screened.
PNC assembly inh: inhibitors of perinucleolar compartment assembly. AID 2417. PC3M PTB-GFP, PNC prevalence imaging, 16 h; active compounds read low. activity change (PNC), negative = inhibition, % at 10 µM. 140,000 compounds, 3.1% hits;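 active means readout at or below -70, meaning at least 70% loss of cells showing the perinucleolar compartment, a nuclear body marking cancer cells; inconclusive means readout between -30 and a set limit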;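 further: plate controls were DMSO wells for no effect and camptothecin positive control wells for full effect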
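Read-out is percentage of cells bearing a perinucleolar compartment, from automated 20x imaging of fixed, Hoechst-stained PC3M PTB-GFP cells. Cells were seeded 4 h, then exposed 16 h to compound (23 nl of library stock) in duplicate plates.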
ALDH1A1 inh: ALDH1A1 (human) enzyme inhibition; 220,000 compounds, 7.3% hits; AID 1030; Purified ALDH1A1, NADH fluorescence, propionaldehyde substrate; Potency, µM (titrated, usually from 75.3 µM), without a hit: at the highest dose activity, negative = inhibition, hits mostly inhibitors; P00352;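 further: potency means the concentration at half of the fitted maximal effect; plate controls were no enzyme wells and a reference inhibitor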
Target sequence (P00352 whole entry, looked up): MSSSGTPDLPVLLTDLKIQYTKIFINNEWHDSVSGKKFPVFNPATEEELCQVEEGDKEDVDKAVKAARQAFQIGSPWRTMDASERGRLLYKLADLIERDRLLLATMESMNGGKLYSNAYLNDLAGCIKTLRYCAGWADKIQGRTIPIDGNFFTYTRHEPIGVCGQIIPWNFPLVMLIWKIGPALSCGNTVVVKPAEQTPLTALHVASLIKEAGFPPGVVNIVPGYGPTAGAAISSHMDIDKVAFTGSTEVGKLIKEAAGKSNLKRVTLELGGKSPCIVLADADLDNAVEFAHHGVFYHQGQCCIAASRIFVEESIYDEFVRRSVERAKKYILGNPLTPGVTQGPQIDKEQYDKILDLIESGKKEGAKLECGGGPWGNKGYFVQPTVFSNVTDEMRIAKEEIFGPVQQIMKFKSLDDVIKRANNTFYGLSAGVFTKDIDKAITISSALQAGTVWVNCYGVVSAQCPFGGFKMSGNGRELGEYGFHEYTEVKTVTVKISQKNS
HPGD inh: HPGD (human) dehydrogenase inhibition. 150,000 compounds, 4.3% hits. purified HPGD, NADH fluorescence kinetic, PGE2 substrate. P15428. Potency, µM, for inactives: at the top dose activity change, negative = inhibition, hits mostly inhibitors; further: potency means the concentration at half of the fitted maximal effect
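NADH formation kinetics: reaction with 30 uM PGE2 and 1 mM NAD+ (final), 20 nM enzyme, Tris-HCl pH 8 with Tween 20, after 15 min compound preincubation at room temperature. Fluorescence change, last versus first of five reads.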
The depositor's hits bear a star; ? = inconclusive; · = no result given; [ ] = dose if it differs, or a comment. Unless noted, the call rests on the fitted dose curve; in most records, active means well fitted inhibition curve with a large enough effect (not every such curve was filed as active); inconclusive means small, poorly fitted or top-dose-only effect, or another doubt; inactive means no such curve, though single readings can be large or run the other way. Unless noted, on the % scale 0 is the no-effect control and ±100 the full control effect.

SMILES | PNC assembly inh | ALDH1A1 inh | HPGD inh
COC(=O)c1ccc(C(NC(=O)OCc2ccccc2)/C(=C/[C@@H](C)C(=O)N(C)C)c2cccnc2)cc1 (some centres undefined) | · | -2% | 0%
O=C(CNC(=O)c1cccs1)NCC(=O)OCc1c(Cl)cccc1Cl | 81 | 5% | -8%
COc1ccccc1CCc1nnc(CCC(=O)NCCCOc2cccnc2)o1 | · | 7% | ·
O=C(O)c1cc(NC(=O)C2CCCO2)cc(NC(=O)C2CCCO2)c1 (centres undefined) | -1 | 15% | -8%
Cc1ccc(OCc2nc(-c3ccccn3)no2)cc1 | -1 | 8% | -13%
CS(=O)c1nc(-c2ccc(Br)cc2)cc(-c2ccccc2)c1C#N (centres undefined) | 9 | 13µM* | 7%
O=C(O)CC1(O)C(=O)N(Cc2ccccc2)c2ccccc21 (centres undefined) | · | 20µM* | ·
CC(C)n1c(O)c(N=NC(=O)c2ccccc2NS(=O)(=O)c2cccs2)c2ccccc21 | -16 | -11% | -9%
COc1ccc2[nH]c(C(O)(Cc3cccnc3)Cc3cccnc3)cc2c1 | -29 | 0% | -16%
CC(/C=C/c1cccs1)=C\C(=O)O | 38 | 2% | -21%
CC1CCC/C(=N\NC(=O)c2ccncc2)C1 (centres undefined) | 13 | -3% | 0%
S=C(Nc1ccccc1)N1CCOCC1 | · | 3% | ·
CCc1c(C)sc(NC(=O)c2cc(-c3ccco3)on2)c1C#N | -26 | 28µM* | ?
COc1cccc(C(=O)Nc2ccc(S(=O)(=O)Nc3onc(C)c3C)cc2)c1 | 19 | 15% | 35µM*
O=c1cc(-c2ccccc2)oc2cc(O[C@@H]3O[C@H](CO)[C@@H](O)[C@H](O)[C@H]3O)c(O)c(O)c12 | · | ? | 11µM*
COc1ccc(/C=N/NC(=O)c2nn(-c3ccccc3)c(=O)c3c(N)scc23)cc1 | 77 | 28µM* | 28µM*
COc1ccc(Br)cc1C(=O)NC(=S)Nc1ccc(Cl)c(C(=O)O)c1 | · | 18µM* | ·
CN(C)S(=O)(=O)c1cc(NC(=O)COC(=O)Cc2ccc(Cl)cc2Cl)ccc1Cl | -14 | 5% | -7%
C=C1N(c2cccc(Cl)c2)C(=O)OC1(C)C | · | -13% | ·
CC(C)(C)c1csc(NC(=O)c2ccc3nccnc3c2)n1 | 47 | ? | 10µM*
COc1ccc(OC)c(C2C=C(C34CC5CC(CC(C5)C3)C4)NC(=S)N2)c1 (centres undefined) | ? | 2.5µM* | -12%
O=C(CN1CCCC1)NCC12CC3CC(CC(C3)C1)C2 | 18 | ? | -8%
NC(=O)c1c(NC(=O)Cc2cccs2)sc2c1CCC2 | ? | ? | -14%
CCc1ccc(NC(=S)Nc2ccc3cn[nH]c3c2)cc1 | 11 | ? | -7%
COc1cc(OC)cc(C(=O)NCCNC(=O)c2ccccc2)c1 | ? | -17% | 3%
SMILES | PNC assembly inh | ALDH1A1 inh | HPGD inh
Nc1nc(-c2ccccc2)c(-c2ccccc2)c(-c2nc(N)nc(-c3ccccc3)c2-c2ccccc2)n1 | · | 6%[13.5 µM] | -1%
O=C(COC(=O)/C=C/c1cccs1)Nc1nc(-c2ccccc2)cs1 | -14 | 22µM* | -9%
OCl | · | 4% | -14%
Cc1nnc(SCC(=O)N2CCc3ccccc32)s1 | 18 | 28µM* | -10%
O=c1[nH]c(SCc2cccc(F)c2)nc2c1CCCC2 | -17 | -10% | 7.1µM*
O=C(C1=C[C@@H](c2ccc(C(F)(F)F)cc2)C[C@@H](OCc2ccc(CO)cc2)O1)N1CCN(Cc2ccc3c(c2)OCO3)CC1 | · | 13µM* | ·
CCOC(=O)C1(Cc2ccccc2C(F)(F)F)CCN(C2CCN(C(C)=O)CC2)CC1 | · | 4% | ·
CCC/C=C(\CCC)C(NS(=O)(=O)c1cccc2cccnc12)c1ccc(-c2ccccc2)cc1 (centres undefined) | · | -10% | -18%
O=S(=O)(NC(=S)NC1CCCCC1)c1ccc(Br)cc1 | · | 25µM* | ·
CN1Cc2cccc3c2C(Cc2ccccc2S3)C1 (centres undefined) | -9 | 12% | -6%
COc1cccc(Nc2ncc3nc(CCc4ccccc4)c(=O)n(C[C@H]4CCCO4)c3n2)c1 | · | 25µM* | ?
C=CCOC(=O)CCCCCCCC | · | -3% | -2%
Cc1ccc(S(=O)(=O)N(C)Cc2ccc(C(=O)NN=C(CC(C)C)CC(C)C)cc2)cc1 | 4 | 7.1µM* | -13%
Cc1ccc(S(=O)(=O)NNC(=O)CCC(=O)Nc2ccccc2)cc1 | 3 | 5% | -7%
CC(C)(C)OC(=O)C(Cc1ccc(OC(C)(C)C)cc1)NC(=O)CNC(=O)OCc1ccccc1 (centres undefined) | -10 | ? | -6%
O=c1cnc2cnc(Oc3cccc(Cl)c3)nc2n1C1CC1 | · | -14% | -7%
Cc1cc(NC(=NC2CC2)c2ccccc2)n(-c2ccccc2)n1 | · | 15% | ·
CCOC(=O)C1(CC2CCCCO2)CCN(C(=O)Nc2ccccc2)CC1 (centres undefined) | · | -6% | ·
NS(=O)(=O)c1ccc(O)c(NC(=O)c2ccc([N+](=O)[O-])o2)c1 | · | 2.5µM* | ·
Cc1ccc(S/C=C\C(=O)c2ccccc2)cc1 | ? | 20µM* | -21%
Cc1cc(C)c(S(=O)(=O)N(CC(=O)O)C2CCCCC2)c(C)c1 | -97* | 10% | -7%
O=c1ncn(-c2ccc(F)cc2)c2ncccc12 | -12 | 2% | -6%
C=CCN1C(=O)/C(=N/n2cnnc2)c2ccccc21 | -4 | 0.063µM* | -6%
Cc1ccccc1-c1coc2cc(O)ccc2c1=O | -13 | ? | ?
CNC(=O)CSc1cnc2ccccc2n1 | · | 6% | ·
SMILES | PNC assembly inh | ALDH1A1 inh | HPGD inh
OCCC1CN(C2CCN(c3ccccc3F)CC2)CCN1Cc1ccccc1 (centres undefined) | · | 7% | ·
COc1cc2ccccc2cc1C(=O)N1CCN(C)CC1 | -17 | ? | ?
COc1ccccc1OCC(=O)Nc1ccc2c(c1)C(=O)N(CC1CCCO1)C2=O (centres undefined) | · | 4.5µM* | ·
Cc1cc(C)n(C(=O)CCC(=O)NCc2ccccc2)n1 | ? | ? | -10%
CC(C)(C)c1ccc(O)c(O)c1 | · | 0.89µM* | 10µM*
Cc1nc(-c2nc(-c3c(C(=O)NNC(=O)Nc4ccccc4)noc3C)cs2)cs1 | · | 3% | ·
c1ccc(B2OC[C@@H]3OB(c4ccccc4)O[C@H]([C@@H]4COB(c5ccccc5)O4)[C@@H]3O2)cc1 | · | 8%[13.5 µM] | -4%
O=C(COC(=O)c1c(Cl)ccc(Cl)c1Cl)NC1CCS(=O)(=O)C1 (centres undefined) | · | 1% | ·
NCCCC[C@H](NC(=O)C1CCNCC1)c1nnc(CN)o1 | · | 0% | ·
